Assay results published in PubChem BioAssay AID488809 (Broad Institute, 2010).
Measured potencies and affinities stand elsewhere. Inconclusive results are not listed. Values without a mark were called inactive. The rule behind the calls is not given here.

Assay: cytotoxicity in NIH-3T3 fibroblasts, dose response, cytotoxicity control for antifungal drug resistance project, cell-based, Alamar Blue, fluconazole, dry powder (AID 488809)
Conditions: NIH-3T3 fibroblasts + fluconazole, Alamar Blue viability, 48 h; series mostly up to 26 µM; activity change, negative = toxicity: at the top concentration

Compound | activity change, negative = toxicity
CC1CCN(C(=O)Cn2c3ccccc3c3nc4n(c(=O)c32)CCS4)CC1 | -29.2%
CCCCNC(=O)N1CCN(c2ccnc3cc(Cl)ccc23)CC1 | -26.3%
O=C(Cn1c2ccccc2c2nc3n(c(=O)c21)CCCS3)c1ccc(F)cc1 | -25.7%
O=C(Cn1nc(-c2ccccc2)c2cc(Cl)ccc21)N1CCOCC1 | -33%
O=c1c2[nH]c3ccccc3c2nc2n1CCS2 | -20.2%
COc1ccc2c(c1)c1nc3n(c(=O)c1n2CC(=O)N1CCC(C)CC1)CCS3 | 15.5% [at 2.6 µM]
COc1ccc(OC)c2c(C)cc(N3CCN(C(=O)c4ccc(Cl)cc4)CC3)nc12 | -28.7%
CNC(=O)Cn1nc(-c2ccccc2)c2ccccc21 | -27.9%
O=C(Cn1c2ccccc2c2nc3n(c(=O)c21)CCS3)NCCc1ccc(Cl)cc1 | -24.4%
CCOC(=O)c1c2ccccc2nn1Cc1ccc(Cl)cc1 | -15.4%
COC(=O)Cn1nc(-c2ccccc2)c2cc(Cl)ccc21 | -27.8%
Cc1nn(S(C)(=O)=O)c2ccccc12 | -23.7%
O=C(Cn1c2ccccc2c2nc3n(c(=O)c21)CCS3)N1CCCC1 | -31.6%
COC(=O)Cn1nc(-c2ccc(C)cc2)c2ccccc21 | -25.3%
O=C(O)c1c2ccccc2nn1Cc1ccc(Cl)cc1 | -10.5%
COC(=O)Cn1nc(-c2ccc(Cl)cc2)c2ccccc21 | -3.6%
O=C(c1ccccc1)N1CCN(c2ccnc3cc(Cl)ccc23)CC1 | -29.5%
O=C(c1ccc(Cl)cc1)N1CCN(c2ccccn2)CC1 | -27.1%
CCCNC(=O)Cn1nc(-c2ccccc2)c2ccccc21 | -10.7%
O=C(c1ccc(Cl)cc1)N1CCN(c2ccc(Cl)cc2)CC1 | -4.29%
O=C(O)c1nn(Cc2ccc(Cl)cc2)c2ccccc12 | -16%
COC(=O)Cn1nc(-c2ccccc2)c2ccccc21 | -21.6%
O=C(Cn1nc(C(=O)N2CCCCC2)c2ccccc21)N1CCOCC1 | -21.6%
Cc1ccc(C(=O)N2CCN(c3ccnc4cc(Cl)ccc34)CC2)cc1 | -43.6%
COC(=O)Cn1nc(C)c2ccccc21 | -27.1%
